The structures appear in SMILES notation.

Some test systems named below: ABL2; ACVR1B; ACVR1; ACVR2A; ACVR2B; ACVRL1; ADCK4; AKT1; AKT2; AKT3; ALK; ANKK1; AURKA; AURKB.
What all share (details): concentration: 1 μM, replicates: in singlicate; n = 1
The subject of a further assay is T1, ADCK3.
T1 construct: gene CABC1

The next assay concerns T2, AMPK-alpha1.
T2 construct: gene PRKAA1

The subject of the next assay is T3, AMPK-alpha2.
T3 construct: gene PRKAA2

For another assay, the system named is T4, ARK5.
T4 construct: gene NUAK1

For the next assay, the system named is T5, ASK1.
T5 construct: gene MAP3K5

For a further assay, the system named is T6, ASK2.
T6 construct: gene MAP3K6
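Note: KINOMEscan kinase panel screen.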

As to `C[C@@H]1CCN(C(=O)CO)C[C@@H]1N(C)c1ncnc2[nH]ccc12`, the “%Inh” value was found to be 0% in the assay on ABL2; 13% with ACVR1B; 0% with ACVR1; 0% in the assay on ACVR2A; 0% in the assay with ACVR2B; 8% in the assay with ACVRL1. The “%Inh” value in the assay on ADCK3 was found to be 0%; with ADCK4, 0%; in the assay on AKT1, 0%; with AKT2 it was 0%; in the assay on AKT3 it was 7%; in the assay with ALK, 15%. In addition, the “%Inh” value came to 5% in the assay with AMPK-alpha1; 0% in the assay on AMPK-alpha2; 0% in the assay on ANKK1; 0% in the assay with ARK5; 0% in the assay with ASK1; 0% in the assay with ASK2. In addition, the “%Inh” value with AURKA and in the assay on AURKB was 0% each time.
`Fc1ccc(Nc2nccc(-c3c(-c4ccc(Cl)cc4)nn4ncccc34)n2)cc1F` [GW829058]: the “%Inh” value with ABL2 amounted to 19%; with ACVR1B it was 20%; with ACVR1 it was 0%; in the assay with ACVR2A it was 0%; with ACVR2B, 0%; with ACVRL1, 0%. In addition, the “%Inh” value in the assay on ADCK3 worked out at 0%; in the assay with ADCK4 it was 0%; in the assay with AKT1 it was 18%; in the assay on AKT2 it was 9%; in the assay on AKT3, 15%; in the assay with ALK, 43%. Besides, the “%Inh” value turned out to be 17% with AMPK-alpha1; 0% in the assay with AMPK-alpha2; 10% in the assay on ANKK1; 0% with ARK5; 2% in the assay with ASK1; 26% with ASK2. Moreover, the entries for the “%Inh” value in the assay on AURKA and with AURKB were 32% and 27%, respectively.
As for `NC(=O)c1sc(-n2cnc3ccccc32)cc1OCc1ccccc1F` [GSK1024306], the “%Inh” value is 8% in the assay with ABL2; 0% in the assay on ACVR1B; 0% in the assay on ACVR1; 0% with ACVR2A; 2% in the assay on ACVR2B; 0% in the assay on ACVRL1. Further, the “%Inh” value came to 5% in the assay with ADCK3; 7% in the assay with ADCK4; 0% in the assay on AKT1; 0% in the assay on AKT2; 0% in the assay with AKT3; 5% with ALK. Also, the “%Inh” value in the assay on AMPK-alpha1 is reported as 6%; in the assay on AMPK-alpha2, 0%; in the assay with ANKK1 it was 0%; in the assay with ARK5, 31%; in the assay with ASK1, 0%; with ASK2 it was 0%. Moreover, the “%Inh” value with AURKA and in the assay on AURKB was 0% throughout.
With `CNc1nccc(-c2c(-c3ccc(F)cc3)ncn2C2CCN(C)CC2)n1` [SB-222903], the “%Inh” value in the assay with ABL2, in the assay on ACVR1B, in the assay with ACVR1, in the assay on ACVR2A, in the assay with ACVR2B and in the assay on ACVRL1 was 0% in each case. Besides, the “%Inh” value in the assay with ADCK3 came to 0%; in the assay with ADCK4 it was 22%; with AKT1 it was 0%; in the assay on AKT2, 2%; in the assay with AKT3, 0%; with ALK, 0%. Also, the “%Inh” value in the assay with AMPK-alpha1 is reported as 0%; in the assay with AMPK-alpha2 it was 16%; in the assay with ANKK1, 0%; with ARK5, 4%; with ASK1, 0%; with ASK2 it was 0%. Moreover, the “%Inh” value is 6% in the assay with AURKA and 0% in the assay on AURKB.
With `Cc1cc(N2CCC(NS(=O)(=O)c3ccc(F)cc3)CC2)nc(Nc2cccc(C#N)c2)n1.O=C(O)C(F)(F)F` [GSK1653537], the “%Inh” value is given as 2% with ABL2; 0% with ACVR1B; 0% in the assay with ACVR1; 0% in the assay on ACVR2A; 0% in the assay with ACVR2B; 0% in the assay with ACVRL1. Further, the “%Inh” value with ADCK3 worked out at 0%; in the assay on ADCK4, 0%; in the assay with AKT1, 0%; with AKT2 it was 20%; in the assay with AKT3, 0%; in the assay with ALK it was 7%. Further, the “%Inh” value with AMPK-alpha1 worked out at 0%; in the assay on AMPK-alpha2 it was 20%; with ANKK1, 3%; with ARK5 it was 15%; in the assay with ASK1, 0%; with ASK2, 3%. Besides, the “%Inh” value in the assay with AURKA and with AURKB was 0% in each case.
Take `Nc1nc(-c2ccccn2)c(-c2ccnc3ccccc23)s1` [GW548057]: the “%Inh” value came out at 14% in the assay on ABL2; 59% in the assay with ACVR1B; 18% with ACVR1; 0% in the assay on ACVR2A; 56% in the assay with ACVR2B; 0% in the assay on ACVRL1. In addition, the “%Inh” value is listed as 9% with ADCK3; 44% with ADCK4; 0% with AKT1; 0% with AKT2; 0% in the assay on AKT3; 17% in the assay with ALK. The “%Inh” value with AMPK-alpha1 was found to be 14%; with AMPK-alpha2, 1%; in the assay with ANKK1, 20%; in the assay on ARK5, 24%; in the assay on ASK1 it was 2%; in the assay with ASK2, 0%. Besides, the results for the “%Inh” value in the assay with AURKA and in the assay on AURKB were 17% and 0%, respectively.
As for `CCC(CC)(CC)n1cnc2c(N)ncnc21` [SKF-97620], the “%Inh” value with ABL2 is recorded as 1%; in the assay on ACVR1B it was 10%; in the assay with ACVR1, 0%; in the assay on ACVR2A, 0%; in the assay with ACVR2B it was 0%; with ACVRL1 it was 0%. Moreover, the “%Inh” value in the assay with ADCK3 is reported as 0%; in the assay with ADCK4, 9%; with AKT1 it was 11%; with AKT2, 0%; with AKT3, 2%; in the assay with ALK it was 0%. Further, the “%Inh” value with AMPK-alpha1 was 8%; in the assay on AMPK-alpha2, 54%; with ANKK1, 17%; with ARK5, 0%; in the assay on ASK1, 2%; with ASK2 it was 26%. For the same compound, the “%Inh” value in the assay with AURKA was found to be 28%; in the assay with AURKB it was 24%.
`Nc1nc(-c2ccc3c(N)n[nH]c3c2)cc(N2CCC[C@@H](C(=O)Nc3ccccc3)C2)n1.O=C(O)C(F)(F)F.O=C(O)C(F)(F)F` [GSK2288359]: the “%Inh” value with ABL2, in the assay on ACVR1B, with ACVR1, with ACVR2A, in the assay on ACVR2B and in the assay on ACVRL1 was 0% each time. The “%Inh” value is given as 0% in the assay with ADCK3; 11% with ADCK4; 0% in the assay on AKT1; 7% with AKT2; 0% with AKT3; 5% with ALK. The “%Inh” value is 9% in the assay with AMPK-alpha1; 26% in the assay on AMPK-alpha2; 12% in the assay with ANKK1; 0% in the assay with ARK5; 1% with ASK1; 0% with ASK2. Moreover, the “%Inh” value in the assay on AURKB is listed as 0%.
With `Cn1cc(-c2ccc3c(c2)CCN3C(=O)Cc2cccc(C(F)(F)F)c2)c2c(N)ncnc21` [GSK2606414], the “%Inh” value was 11% in the assay on ABL2; 0% with ACVR1B; 0% in the assay on ACVR1; 0% in the assay with ACVR2A; 1% in the assay with ACVR2B; 4% in the assay with ACVRL1. Further, the “%Inh” value stood at 6% in the assay on ADCK3; 0% in the assay on ADCK4; 0% in the assay on AKT1; 18% in the assay on AKT2; 53% with AKT3; 1% with ALK. Moreover, the “%Inh” value with AMPK-alpha1 is recorded as 0%; in the assay on AMPK-alpha2, 13%; in the assay with ANKK1 it was 16%; in the assay with ARK5, 13%; in the assay on ASK1 it was 0%; in the assay on ASK2, 10%. For the same compound, the “%Inh” value in the assay on AURKA was 30%; in the assay with AURKB, 32%.
For the compound `O=C(c1ccc(-c2cc(-c3c[nH]nc3-c3ccccn3)ccn2)cc1)N1CCCC1` [GW792479], the “%Inh” value with ABL2 came to 0%; in the assay on ACVR1B, 77%; in the assay on ACVR1, 0%; in the assay with ACVR2A, 11%; with ACVR2B it was 22%; in the assay with ACVRL1 it was 0%. In addition, the “%Inh” value was 27% in the assay with ADCK3; 0% in the assay with ADCK4; 2% with AKT1; 0% in the assay with AKT2; 0% in the assay on AKT3; 16% with ALK. Besides, the “%Inh” value amounted to 0% in the assay on AMPK-alpha1; 12% with AMPK-alpha2; 0% in the assay on ANKK1; 0% with ARK5; 4% in the assay on ASK1; 0% in the assay on ASK2. Also, the “%Inh” value in the assay on AURKA came to 0%; in the assay with AURKB, 11%.
In the case of `CS(=O)(=O)CCNCc1ccc(-c2ccc3ncnc(Nc4ccc(OCc5ccccc5)c(Cl)c4)c3c2)o1.Cl` [GW574783], the “%Inh” value turned out to be 0% in the assay with ABL2; 0% in the assay with ACVR1B; 2% in the assay with ACVR1; 4% with ACVR2A; 22% in the assay with ACVR2B; 0% in the assay with ACVRL1. Also, the “%Inh” value in the assay with ADCK3 turned out to be 23%; with ADCK4, 20%; in the assay with AKT1 it was 46%; in the assay on AKT2 it was 21%; in the assay on AKT3, 27%; in the assay with ALK it was 18%. The “%Inh” value with AMPK-alpha1 was 9%; with AMPK-alpha2, 24%; in the assay with ANKK1, 0%; with ARK5 it was 18%; in the assay on ASK1, 0%; in the assay with ASK2, 0%. The “%Inh” value with AURKA stood at 0%; in the assay with AURKB, 4%.

(Values after article PMC5540273 (PLoS ONE, 2017).)
